In PubChem BioAssay (EPA / NIEHS) one finds outcome and AC50 data, which are given here for 4 compounds.

The source made the active and inactive calls. The calls were made as follows: active = hit-call score of the fitted dose curve at least 0.9, where 1 is the maximum; inactive = score below 0.9.

Details in all cases: mRNA level, 48 h; actives raise or lower the signal
Read-out in one experiment: CYP2E1 (gene 1571)
As to the kind of experiment: LTEA_HepaRG_CYP2E1: Life Technologies and Expression Analysis (LTEA) Assay for CYP2E1 using HepaRG (AID 2283485). The procedure, abridged:
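Human liver line HepaRG, plated 48 h, then serum-free induction medium + chemical x 48 h; 8-pt CRC from 100 uM, half-log, 0.5% DMSO, n=2. Readout: CYP2E1 mRNA qRT-PCR vs ACTB/GAPDH/POLR2A; bidirectional fit vs DMSO.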

Read-out in a further experiment: CYP4A11 (gene 1579)
The experiment in a line: LTEA_HepaRG_CYP4A11: Life Technologies and Expression Analysis (LTEA) Assay for CYP4A11 using HepaRG (AID 2283486). The procedure, abridged:
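CYP4A11 transcript levels were quantified by TaqMan qRT-PCR after HepaRG human liver cells were treated for 48 hours with test chemicals (top 100 uM, half-log dilutions, 0.5% DMSO). Gain or loss of signal was fitted relative to DMSO.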

Read-out in experiment [1]: Cytochrome P450 3A4 (Homo sapiens) (UniProt P08684)
The experiment in a line: LTEA_HepaRG_CYP3A4: Life Technologies and Expression Analysis (LTEA) Assay for CYP3A4 using HepaRG (AID 2283487). The essentials:
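In a human hepatic line (HepaRG), duplicate wells were treated 48 h with up to 100 uM chemical in half-log dilutions. Endpoint: CYP3A4 mRNA induction or loss relative to 0.5% DMSO vehicle, by qRT-PCR.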

Read-out in experiment [2]: DNA damage-inducible transcript 3 (DDIT3), DDIT3 (gene 1649)
The experiment in a line: LTEA_HepaRG_DDIT3: Life Technologies and Expression Analysis (LTEA) Assay for DNA damage-inducible transcript 3 (DDIT3) using HepaRG (AID 2283488). The essentials:
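HepaRG plated 48 h, switched to serum-free induction medium, dosed 48 h (100 uM top, half-log, 8 pts, 0.5% DMSO, n=2); RNA isolated; DDIT3 by qRT-PCR; bidirectional curve fit vs DMSO.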

Read-out in experiment [3]: Pro-epidermal growth factor (Homo sapiens) (UniProt P01133)
As to the kind of experiment: LTEA_HepaRG_EGF: Life Technologies and Expression Analysis (LTEA) Assay for Epidermal growth factor (EGF) using HepaRG (AID 2283489). The procedure, abridged: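 qRT-PCR readout of EGF transcript after 48 h chemical exposure of HepaRG cells; eight concentrations from 100 uM down in half-log steps, duplicate wells, 0.5% DMSO vehicle. Bidirectional curve fitting against DMSO baseline.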

Read-out in experiment [4]: Early growth response protein 1 (EGR1) transcription factor, EGR1 (gene 1958)
As to the kind of experiment: LTEA_HepaRG_EGR1: Life Technologies and Expression Analysis (LTEA) Assay for Early growth response protein 1 (EGR1) transcription factor using HepaRG (AID 2283490). The procedure, abridged:
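Differentiated human HepaRG cells in serum-free induction medium were exposed in duplicate for 48 h to eight concentrations (top 100 uM, half-log steps) in 0.5% DMSO. EGR1 mRNA was quantified by qRT-PCR, normalized to ACTB, GAPDH and POLR2A, and fitted bidirectionally versus DMSO.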

Read-out in experiment [5]: Ezrin (EZR), EZR (gene 7430)
The experiment in a line: LTEA_HepaRG_EZR: Life Technologies and Expression Analysis (LTEA) Assay for Ezrin (EZR) using HepaRG (AID 2283491). The procedure, abridged:
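Gain or loss of EZR mRNA is scored relative to 0.5% DMSO in human HepaRG cultures treated 48 h with test chemicals in duplicate, eight half-log concentrations from 100 uM.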

Read-out in another experiment: CYP3A5 (gene 1577)
The experiment in a line: LTEA_HepaRG_CYP3A5: Life Technologies and Expression Analysis (LTEA) Assay for CYP3A5 using HepaRG (AID 2283493). The procedure, abridged: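 HepaRG plated 48 h, switched to serum-free induction medium, chemicals added 48 h (max 100 uM, half-log, 0.5% DMSO). RNA isolated; CYP3A5 by TaqMan qRT-PCR. Gain/loss vs DMSO.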

Read-out in experiment [6]: Fatty Acid-Binding Protein 1 (FABP1), FABP1 (gene 2168)
As to the kind of experiment: LTEA_HepaRG_FABP1: Life Technologies and Expression Analysis (LTEA) Assay for Fatty Acid-Binding Protein 1 (FABP1) using HepaRG (AID 2283494). The procedure, abridged: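 Differentiated human HepaRG cells were exposed in duplicate for 48 h in serum-free induction medium to 8-point half-log concentration series topping at 100 uM in 0.5% DMSO. FABP1 mRNA measured by TaqMan qRT-PCR, normalized to ACTB/GAPDH/POLR2A; bidirectional fit versus DMSO.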

Read-out in experiment [7]: Cytochrome P450 4A22 (Homo sapiens) (UniProt Q5TCH4)
The experiment in a line: LTEA_HepaRG_CYP4A22: Life Technologies and Expression Analysis (LTEA) Assay for Cytochrome P450 4A22 (CYP4A22) using HepaRG (AID 2283495). The essentials: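 HepaRG, 48 h post-plating -> serum-free induction medium; dosed 48 h, duplicate, 8 conc. (100 uM top, half-log), 0.5% DMSO. Readout: CYP4A22 mRNA by qRT-PCR, ACTB/GAPDH/POLR2A normalization; gain/loss fit relative to DMSO.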

Read-out in experiment [8]: Cytochrome P450 7A1 (Homo sapiens) (UniProt P22680)
The experiment in a line: LTEA_HepaRG_CYP7A1: Life Technologies and Expression Analysis (LTEA) Assay for Cytochrome P450 7A1 (CYP7A1) using HepaRG (AID 2283496). The procedure, abridged: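 HepaRG cells plated 48 h, then switched to serum-free induction medium and exposed in duplicate for 48 h to 8-point half-log series from 100 uM in 0.5% DMSO. CYP7A1 mRNA by qRT-PCR (TaqMan), normalized to ACTB/GAPDH/POLR2A; bidirectional fit versus DMSO.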

Read-out in experiment [9]: Glutathione S-Transferase (GSTA2), GSTA2 (gene 2939)
As to the kind of experiment: LTEA_HepaRG_GSTA2: Life Technologies and Expression Analysis (LTEA) Assay for Glutathione S-Transferase (GSTA2) using HepaRG (AID 2283497). The essentials: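 Human HepaRG cells, plated 48 h, then exposed in serum-free induction medium for 48 h to eight half-log concentrations up to 100 uM in 0.5% DMSO, duplicate. GSTA2 mRNA by qRT-PCR, normalized to ACTB/GAPDH/POLR2A; bidirectional fit versus DMSO.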

Read-out in experiment [10]: Glutamate-cysteine ligase catalytic (GCLC), GCLC (gene 2729)
As to the kind of experiment: LTEA_HepaRG_GCLC: Life Technologies and Expression Analysis (LTEA) Assay for Glutamate-cysteine ligase catalytic (GCLC) using HepaRG (AID 2283498). The essentials: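 Differentiated human HepaRG cells, plated 48 h then switched to serum-free induction medium, were exposed in duplicate for 48 h to 8 half-log concentrations topping at 100 uM in 0.5% DMSO. GCLC mRNA was quantified by qRT-PCR against ACTB, GAPDH and POLR2A.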

Read-out in experiment [11]: growth arrest and DNA damage 45 (GADD45G), GADD45G (gene 10912)
The experiment in a line: LTEA_HepaRG_GADD45G: Life Technologies and Expression Analysis (LTEA) Assay for growth arrest and DNA damage 45 (GADD45G) using HepaRG (AID 2283499). The essentials:
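HepaRG, 48 h exposure, top 100 uM, half-log 8-point series, 0.5% DMSO vehicle, duplicates. Readout: GADD45G transcript by qRT-PCR (Fluidigm array), housekeeping-normalised (ACTB/GAPDH/POLR2A). Bidirectional curve fit vs DMSO baseline.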

Read-out in experiment [12]: Glutamate-cysteine ligase regulatory (GCLM), GCLM (gene 2730)
The experiment in a line: LTEA_HepaRG_GCLM: Life Technologies and Expression Analysis (LTEA) Assay for Glutamate-cysteine ligase regulatory (GCLM) using HepaRG (AID 2283500). The procedure, abridged:
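Cells were plated, cultured 48 h, switched to serum-free induction medium, then dosed in duplicate for 48 h at eight half-log concentrations up to 100 uM. RNA was then profiled by qRT-PCR; gain or loss versus DMSO was fitted.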

Read-out in experiment [13]: Heat shock 70 kDa protein 1 (HSPA1A), gene 3303
The experiment in a line: LTEA_HepaRG_HSPA1A: Life Technologies and Expression Analysis (LTEA) Assay for Heat shock 70 kDa protein 1 (HSPA1A) using HepaRG (AID 2283502). The procedure, abridged:
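Readout is HSPA1A transcript level by microfluidic qRT-PCR, normalized to three housekeeping genes and analysed for gain or loss of signal relative to 0.5% DMSO. Human HepaRG cultures received test chemicals for 48 h at up to 100 uM.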

Read-out in the next experiment: CYP2C9 (gene 1559)
As to the kind of experiment: LTEA_HepaRG_CYP2C9: Life Technologies and Expression Analysis (LTEA) Assay for CYP2C9 using HepaRG (AID 2283484). The essentials: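 Differentiated human HepaRG cells were exposed 48 h in serum-free induction medium to eight half-log concentrations up to 100 uM in 0.5% DMSO. CYP2C9 mRNA was measured by qRT-PCR, normalized to ACTB, GAPDH and POLR2A, and fitted bidirectionally against DMSO.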

Read-out in experiment [14]: Cytochrome P450 3A7 (Homo sapiens) (UniProt P24462)
The experiment in a line: LTEA_HepaRG_CYP3A7: Life Technologies and Expression Analysis (LTEA) Assay for CYP3A7 using HepaRG (AID 2283492). The essentials:
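CYP3A7 transcript levels were read by TaqMan qRT-PCR on Fluidigm arrays after 48 h chemical exposure of human HepaRG cells, with housekeeping-gene normalisation. Eight half-log concentrations up to 100 uM in 0.5% DMSO were tested in duplicate.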

Read-out in experiment [15]: Hypoxia-inducible factor 1-alpha (Homo sapiens) (UniProt Q16665)
The experiment in a line: LTEA_HepaRG_HIF1A: Life Technologies and Expression Analysis (LTEA) Assay for Hypoxia-inducible factor 1 (HIF1A) Trancription factor using HepaRG (AID 2283503). The procedure, abridged: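 Differentiated HepaRG cells in serum-free induction medium exposed 48 h, in duplicate, to 8-point half-log series from 100 uM in 0.5% DMSO. HIF1A mRNA measured by TaqMan qRT-PCR, normalized to ACTB/GAPDH/POLR2A, fitted bidirectionally versus DMSO.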

Chain of Cytochrome P450 3A4 (Homo sapiens) (P08684 whole entry, looked up): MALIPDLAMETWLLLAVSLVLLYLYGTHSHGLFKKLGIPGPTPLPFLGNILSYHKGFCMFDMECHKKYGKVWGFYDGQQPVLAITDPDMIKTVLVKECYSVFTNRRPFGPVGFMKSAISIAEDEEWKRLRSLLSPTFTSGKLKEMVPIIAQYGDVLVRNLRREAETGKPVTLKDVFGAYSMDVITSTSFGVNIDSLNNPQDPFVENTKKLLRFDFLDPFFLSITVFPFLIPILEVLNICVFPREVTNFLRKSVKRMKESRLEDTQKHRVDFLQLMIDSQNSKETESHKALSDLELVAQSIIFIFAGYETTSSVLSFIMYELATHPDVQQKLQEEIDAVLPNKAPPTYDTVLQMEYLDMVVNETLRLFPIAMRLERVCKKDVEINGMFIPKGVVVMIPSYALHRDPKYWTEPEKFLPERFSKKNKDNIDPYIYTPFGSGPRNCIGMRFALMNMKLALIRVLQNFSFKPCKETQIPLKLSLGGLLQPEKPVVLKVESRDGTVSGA
Chain of Hypoxia-inducible factor 1-alpha (Homo sapiens) (Q16665 whole entry, looked up): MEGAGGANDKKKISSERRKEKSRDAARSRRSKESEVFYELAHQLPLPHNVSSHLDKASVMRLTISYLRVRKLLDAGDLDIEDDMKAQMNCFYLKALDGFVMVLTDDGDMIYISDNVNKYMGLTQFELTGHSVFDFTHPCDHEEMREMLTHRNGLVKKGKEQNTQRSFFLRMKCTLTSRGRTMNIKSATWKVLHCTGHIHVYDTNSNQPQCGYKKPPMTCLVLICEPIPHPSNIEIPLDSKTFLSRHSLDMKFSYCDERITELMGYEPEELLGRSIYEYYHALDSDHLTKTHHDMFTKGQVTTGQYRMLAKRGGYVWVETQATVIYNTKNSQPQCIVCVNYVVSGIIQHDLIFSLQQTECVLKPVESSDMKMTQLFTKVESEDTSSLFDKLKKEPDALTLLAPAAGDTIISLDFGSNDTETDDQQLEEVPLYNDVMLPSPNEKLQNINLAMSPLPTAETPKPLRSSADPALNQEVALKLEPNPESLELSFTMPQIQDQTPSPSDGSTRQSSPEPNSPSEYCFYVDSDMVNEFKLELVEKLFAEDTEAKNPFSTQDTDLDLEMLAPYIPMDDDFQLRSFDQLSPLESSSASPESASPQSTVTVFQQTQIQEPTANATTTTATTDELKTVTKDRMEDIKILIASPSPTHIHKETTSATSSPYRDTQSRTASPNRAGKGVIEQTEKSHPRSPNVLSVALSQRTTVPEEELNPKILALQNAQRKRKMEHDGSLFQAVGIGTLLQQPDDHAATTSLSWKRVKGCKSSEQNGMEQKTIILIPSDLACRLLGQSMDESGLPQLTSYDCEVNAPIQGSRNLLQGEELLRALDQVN
Chain of Cytochrome P450 3A7 (Homo sapiens) (P24462 whole entry, looked up): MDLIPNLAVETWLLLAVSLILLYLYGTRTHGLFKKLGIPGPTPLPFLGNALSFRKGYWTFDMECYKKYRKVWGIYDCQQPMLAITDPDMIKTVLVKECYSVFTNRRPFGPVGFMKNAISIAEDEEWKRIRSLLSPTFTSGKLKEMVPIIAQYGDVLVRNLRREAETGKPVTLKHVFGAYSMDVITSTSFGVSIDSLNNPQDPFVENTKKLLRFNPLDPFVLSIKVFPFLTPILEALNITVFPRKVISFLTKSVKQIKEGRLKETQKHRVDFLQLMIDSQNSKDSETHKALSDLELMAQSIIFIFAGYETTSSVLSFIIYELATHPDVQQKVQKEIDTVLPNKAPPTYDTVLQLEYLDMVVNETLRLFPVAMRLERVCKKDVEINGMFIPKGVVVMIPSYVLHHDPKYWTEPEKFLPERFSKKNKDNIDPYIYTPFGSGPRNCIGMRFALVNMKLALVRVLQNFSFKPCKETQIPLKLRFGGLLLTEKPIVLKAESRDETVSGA

With `CN(C)[C@@H]1C(=O)C(C(N)=O)=C(O)[C@@]2(O)C(=O)C3=C(O)c4c(O)cccc4[C@@](C)(O)[C@H]3C[C@@H]12`, the result (with CYP2E1 (gene 1571); with CYP4A11 (gene 1579); in experiment [1]; in experiment [2]; in experiment [3]; in experiment [4]) was inactive. The outcome (in [5]; with CYP3A5 (gene 1577); in experiment [6]; in experiment [7]; in experiment [8]; in experiment [9]) was inactive. For the same compound, the compound was called inactive in experiment [10], in [11], in experiment [12] and in experiment [13].

Consider `CCC[CH2][Sn]([Cl])([CH2]CCC)[CH2]CCC`, for which the AC50 with CYP2C9 (gene 1559) is 2230 nM (active); with CYP2E1 (gene 1571), 505 nM (active); in [1], 2270 nM (active); in [2], 2280 nM (active); in experiment [4], 50000 nM (active); in experiment [14] it was 377 nM (active). The AC50 is 82800 nM (active) with CYP3A5 (gene 1577); 2310 nM (active) in experiment [6]; 1670 nM (active) in [9]; 50000 nM (active) in experiment [10]; 5560 nM (active) in experiment [11]; 2270 nM (active) in [13]. Besides, in experiment [15], the AC50 was 2070 nM (active). Besides, the result (with CYP4A11 (gene 1579); in experiment [5]; in experiment [12]) was inactive.

Consider `[Cl-].[Cl-].[Hg+2]`, for which the result (with CYP2C9 (gene 1559); with CYP2E1 (gene 1571); in the experiment with CYP4A11 (gene 1579); in experiment [1]; in [2]; in experiment [3]) was inactive. The outcome (in experiment [4]; in experiment [5]; in the experiment with CYP3A5 (gene 1577); in experiment [6]; in experiment [7]; in experiment [8]) was inactive. Besides, the compound was classed as inactive in experiment [9], in experiment [10], in [12], in [13] and in experiment [15]. In addition, in experiment [11], the AC50 is 24100 nM (active).

Turning to `COC(=O)c1ccccc1N`, the call (with CYP2C9 (gene 1559); with CYP2E1 (gene 1571); in the experiment with CYP4A11 (gene 1579); in experiment [1]; in experiment [2]; in [3]) was inactive. Moreover, the call (in experiment [4]; in experiment [5]; in the experiment with CYP3A5 (gene 1577); in experiment [6]; in experiment [7]; in [8]) was inactive. The result in experiment [9], in [10], in experiment [11], in [12] and in experiment [13] was inactive.
